Laboratory results published in PubChem BioAssay (Tox21).
Values joined by “and” are separate entries in the source; they are usually repeats but may differ in a detail not shown here. Equal values may be shown once. Results filed as inconclusive are left out. A structure can be active in one record and inactive in another. Active and inactive are the calls of the source. Unless noted, calls follow the shape of the dose curve; as a rule, active = well fitted curve in the direction sought with a large enough effect in the repeat runs; inconclusive = weak or mixed curves; inactive = no such curve, though single readings can be large; an effect the other way counts as inactive or inconclusive.

What was measured:
[1] = qHTS assay to identify small molecule that activate the aryl hydrocarbon receptor (AhR) signaling pathway - cell viability counter screen (AID 743086); also: nearly all actives have a fitted effect of over 45% in size; also: potency is read from the fitted curve at half-maximal effect
How it was run: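 HepG2-AhR-luc (HG2L7.5c1) cells, 4000/well, were preincubated 5 h at 37C, exposed to compound in qHTS format for 24 hr at 37C, then given CellTiter-Fluor for 30 min; viability was read as fluorescence in the reporter wells.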

[2] = qHTS assay to identify small molecule antagonists of the peroxisome proliferator-activated receptor gamma (PPARg) signaling pathway - cell viability counter screen (AID 743194); also: nearly all actives have a fitted effect of over 55% in size; also: potency is read from the fitted curve at half-maximal effect
How it was run: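 PPARg-UAS-bla HEK293H cells were plated, rested 5 h at 37 C, then treated with compounds plus rosiglitazone (50 nM final) for 17 h at 37 C; viability was then read by CellTiter-Glo luminescence after 30 min at room temperature.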

[3] = qHTS assay for small molecule agonists of the antioxidant response element (ARE) signaling pathway (AID 743202; active = well fitted activation curve with a large enough effect in the signal ratio in the repeat runs, not every such curve was filed as active; the % refers to the signal ratio)
How it was run: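 Read-out: LiveBLAzer B/G FRET substrate fluorescence after 2 h at room temperature, following 16 h compound treatment at 37 C of HepG2 cells carrying an ARE-driven beta-lactamase reporter.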

[4] = qHTS assay for small molecule agonists of the antioxidant response element (ARE) signaling pathway - cell viability counter screen (AID 743203; calls by dose curve; also: nearly all actives have a fitted effect of over 55% in size; also: potency is read from the fitted curve at half-maximal effect)
How it was run: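 Following 16 hrs of compound treatment at 37C, HepG2 cells with an ARE-controlled beta-lactamase gene were lysed with CellTiter-Glo. Luminescence was read after 30 min at room temperature.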

[5] = qHTS assay for small molecule activators of the heat shock response signaling pathway - cell viability counter screen (AID 743209); also: nearly all actives have a fitted effect of over 50% in size
How it was run: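 Readout: CellTiter-Glo luminescence, 30 min at room temperature. System: HSE-bla HeLa cells, 1500/well, plated overnight. Treatment: compounds in DMSO, 5 h at 37 C.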

[6] = qHTS assay for small molecule activators of the heat shock response signaling pathway (AID 743210; active = well fitted activation curve with a large enough effect in the signal ratio in the repeat runs, with a control signal flat, not every such curve was filed as active; the % refers to the signal ratio; also: series mostly up to about 63 µM)
How it was run: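 HSE-bla HeLa cells (beta-lactamase reporter under heat shock response elements) were exposed to compounds for 5 h at 37 C, then loaded with LiveBLAzer B/G FRET substrate for 2.5 h at room temperature before fluorescence reading.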

[7] = qHTS assay to identify small molecule agonists of the peroxisome proliferator-activated receptor delta (PPARd) signaling pathway - cell viability counter screen (AID 743211); also: nearly all actives have a fitted effect of over 55% in size; also: potency is read from the fitted curve at half-maximal effect
How it was run: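 Read-out: CellTiter-Glo luminescence, 30 min RT, measured in the same wells as the beta-lactamase reporter. Cells: GeneBLAzer PPAR delta UAS-bla HEK293H, 3000 cells/well, compound exposure 17 h at 37C.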

[8] = qHTS assay to identify small molecule antagonists of the peroxisome proliferator-activated receptor delta (PPARd) signaling pathway - cell viability counter screen (AID 743213); also: nearly all actives have a fitted effect of over 50% in size; also: potency is read from the fitted curve at half-maximal effect
How it was run: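 In this counter screen, HEK293H cells carrying a UAS-beta-lactamase reporter are co-treated with test compounds and 300 nM L165041 (final) for 17 h at 37 C; cell viability is quantified by CellTiter-Glo luminescence.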

[9] = qHTS assay to identify small molecule agonists of the farnesoid-X-receptor (FXR) signaling pathway - cell viability counter screen (AID 743218); also: nearly all actives have a fitted effect of over 45% in size; also: potency is read from the fitted curve at half-maximal effect
How it was run: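 Parallel cytotoxicity test: compound-treated (16 h, 37 C) HEK 293T FXR-bla reporter cells were lysed with CellTiter-Glo and luminescence recorded.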

[10] = qHTS assay to identify small molecule antagonists of the farnesoid-X-receptor (FXR) signaling pathway - cell viability counter screen (AID 743221; active = well fitted cell-killing curve with a large enough effect in the repeat runs, not every such curve was filed as active; also: nearly all actives have a fitted effect of over 50% in size; also: potency is read from the fitted curve at half-maximal effect)
How it was run: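 HEK 293T FXR-bla cells, 5 h pre-incubation; compound + CDCA 50 uM final, 16 h, 37 C; beta-lactamase FRET read first, then CellTiter-Glo luminescence, 30 min RT.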

[11] = qHTS assay to identify small molecule agonists of the vitamin D receptor (VDR) signaling pathway - cell viability counter screen (AID 743224); also: nearly all actives have a fitted effect of over 50% in size; also: potency is read from the fitted curve at half-maximal effect
How it was run: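 Plated VDR-bla cells (4 h, 37C) received compound, incubated 16 h, then LiveBLAzer substrate 2 h RT; CellTiter-Glo added afterwards, luminescence read at 30 min.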

[12] = biological target: Peroxisome proliferator-activated receptor gamma (Homo sapiens) (UniProt P37231); assay: qHTS assay to identify small molecule agonists of the peroxisome proliferator-activated receptor gamma (PPARg) signaling pathway (AID 743094; active = well fitted activation curve with a large enough effect in the signal ratio in the repeat runs, not every such curve was filed as active; the % refers to the signal ratio)
Chain of Peroxisome proliferator-activated receptor gamma (Homo sapiens) (P37231 whole entry, looked up): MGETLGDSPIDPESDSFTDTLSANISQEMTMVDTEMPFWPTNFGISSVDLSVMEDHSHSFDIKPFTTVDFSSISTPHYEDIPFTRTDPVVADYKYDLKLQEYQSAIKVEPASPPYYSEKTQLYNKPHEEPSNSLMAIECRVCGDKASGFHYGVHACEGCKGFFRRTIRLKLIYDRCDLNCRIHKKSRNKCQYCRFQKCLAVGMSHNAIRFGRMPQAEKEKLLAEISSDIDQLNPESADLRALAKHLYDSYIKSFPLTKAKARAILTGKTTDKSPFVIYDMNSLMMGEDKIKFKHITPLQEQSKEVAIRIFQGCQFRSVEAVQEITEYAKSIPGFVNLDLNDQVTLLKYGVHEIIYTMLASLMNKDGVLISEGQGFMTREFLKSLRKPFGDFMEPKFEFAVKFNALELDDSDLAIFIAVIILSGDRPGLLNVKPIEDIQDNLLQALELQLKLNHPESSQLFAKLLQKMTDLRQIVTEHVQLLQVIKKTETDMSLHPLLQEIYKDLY
How it was run: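 Compounds dissolved in DMSO were added to PPARg UAS-bla HEK293H cells for 17 h at 37C, and reporter expression was quantified by fluorescence intensity after 1 h with LiveBLAzer B/G FRET substrate.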

[13] = biological target: Peroxisome proliferator-activated receptor gamma (Homo sapiens) (UniProt P37231); assay: qHTS assay to identify small molecule antagonists of the peroxisome proliferator-activated receptor gamma (PPARg) signaling pathway (AID 743191; calls by dose curve; also: nearly all actives have a fitted effect of over 30% in size; also: potency is read from the fitted curve at half-maximal effect)
How it was run: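 GeneBLAzer PPARg UAS-bla HEK293H cells carrying a UAS-driven beta-lactamase reporter were plated at 3000 cells/well, preincubated 5 h at 37C, then given compound for 17 h at 37C; LiveBLAzer B/G FRET substrate was read after 1 h at room temperature.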

[14] = biological target: Peroxisome proliferator-activated receptor delta (Homo sapiens) (UniProt Q03181); assay: qHTS assay to identify small molecule agonists of the peroxisome proliferator-activated receptor delta (PPARd) signaling pathway (AID 743212; calls by dose curve)
Chain of Peroxisome proliferator-activated receptor delta (Homo sapiens) (Q03181 whole entry, looked up): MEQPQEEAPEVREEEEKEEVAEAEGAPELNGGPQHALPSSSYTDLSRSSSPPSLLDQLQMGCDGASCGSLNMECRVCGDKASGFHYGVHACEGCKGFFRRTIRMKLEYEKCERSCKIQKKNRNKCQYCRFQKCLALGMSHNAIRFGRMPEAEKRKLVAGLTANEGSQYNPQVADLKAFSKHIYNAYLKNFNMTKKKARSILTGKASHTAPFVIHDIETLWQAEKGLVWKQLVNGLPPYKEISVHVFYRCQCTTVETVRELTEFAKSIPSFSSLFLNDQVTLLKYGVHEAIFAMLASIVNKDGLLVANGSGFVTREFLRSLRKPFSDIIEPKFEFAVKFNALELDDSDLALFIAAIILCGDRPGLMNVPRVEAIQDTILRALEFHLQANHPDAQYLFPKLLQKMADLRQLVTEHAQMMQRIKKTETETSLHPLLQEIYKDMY
How it was run: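 GeneBLAzer PPARd UAS-bla HEK293H cells (beta-lactamase reporter under UAS control), plated and rested 5 h at 37 C, then exposed to compounds in DMSO at 37 C; LiveBLAzer B/G FRET substrate added, 2 h room temperature, fluorescence read.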

[15] = biological target: Peroxisome proliferator-activated receptor delta (Homo sapiens) (UniProt Q03181); assay: qHTS assay to identify small molecule antagonists of the peroxisome proliferator-activated receptor delta (PPARd) signaling pathway (AID 743215; active = well fitted inhibition curve with a large enough effect in the signal ratio in the repeat runs, not every such curve was filed as active; the % refers to the signal ratio;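 also: cells stimulated with agonist L165041 at 300 nM final during compound exposure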; also: potency is read from the fitted curve at half-maximal effect)
How it was run: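 HEK293H UAS-bla, PPARd; agonist L165041 300 nM final with cpd in DMSO; 37 C 17 h; FRET substrate, RT 2 h; fluorescence intensity.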

[16] = biological target: Aryl hydrocarbon receptor (Homo sapiens) (UniProt P35869); assay: qHTS assay to identify small molecule that activate the aryl hydrocarbon receptor (AhR) signaling pathway (AID 743085); also: nearly all actives have a fitted effect of over 15% in size; also: potency is read from the fitted curve at half-maximal effect;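 as to activation: HG2L7.5c1 human HepG2 liver cells with stably integrated DRE-driven firefly reporter; series mostly up to about 70 µM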
Chain of Aryl hydrocarbon receptor (Homo sapiens) (P35869 whole entry, looked up): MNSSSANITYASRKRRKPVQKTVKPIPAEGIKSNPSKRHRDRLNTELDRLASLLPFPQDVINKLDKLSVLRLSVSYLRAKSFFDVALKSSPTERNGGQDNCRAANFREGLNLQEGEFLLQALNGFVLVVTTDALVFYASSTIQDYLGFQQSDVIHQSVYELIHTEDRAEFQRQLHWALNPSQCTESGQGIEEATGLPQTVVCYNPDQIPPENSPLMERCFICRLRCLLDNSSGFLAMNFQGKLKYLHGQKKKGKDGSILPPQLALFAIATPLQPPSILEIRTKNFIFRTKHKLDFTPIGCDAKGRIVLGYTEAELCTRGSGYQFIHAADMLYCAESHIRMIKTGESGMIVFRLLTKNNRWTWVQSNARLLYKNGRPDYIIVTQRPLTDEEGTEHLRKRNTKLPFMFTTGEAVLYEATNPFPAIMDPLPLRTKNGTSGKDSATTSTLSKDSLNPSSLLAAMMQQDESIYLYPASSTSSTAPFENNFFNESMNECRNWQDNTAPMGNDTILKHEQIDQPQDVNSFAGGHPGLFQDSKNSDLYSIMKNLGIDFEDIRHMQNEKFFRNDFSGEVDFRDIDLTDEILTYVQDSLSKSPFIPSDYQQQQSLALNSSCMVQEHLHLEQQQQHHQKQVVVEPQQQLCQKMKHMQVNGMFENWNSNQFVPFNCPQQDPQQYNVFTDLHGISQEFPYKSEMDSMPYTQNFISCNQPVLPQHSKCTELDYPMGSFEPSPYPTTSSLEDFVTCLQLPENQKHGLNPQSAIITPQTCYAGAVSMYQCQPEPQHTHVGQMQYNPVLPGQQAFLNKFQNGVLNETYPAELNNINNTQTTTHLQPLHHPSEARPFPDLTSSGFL
How it was run: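 Luminescence read-out: ONE-Glo reagent, 30 min at room temperature, in HG2L7.5c1 HepG2 reporter cells treated 24 h at 37C. Viability was measured beforehand by CellTiter-Fluor fluorescence after 30 min at 37C.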

[17] = biological target: Bile acid receptor (Homo sapiens) (UniProt Q96RI1); assay: qHTS assay to identify small molecule agonists of the farnesoid-X-receptor (FXR) signaling pathway (AID 743220; active = well fitted activation curve with a large enough effect in the signal ratio in the repeat runs, not every such curve was filed as active; the % refers to the signal ratio)
Chain of Bile acid receptor (Homo sapiens) (Q96RI1 whole entry, looked up): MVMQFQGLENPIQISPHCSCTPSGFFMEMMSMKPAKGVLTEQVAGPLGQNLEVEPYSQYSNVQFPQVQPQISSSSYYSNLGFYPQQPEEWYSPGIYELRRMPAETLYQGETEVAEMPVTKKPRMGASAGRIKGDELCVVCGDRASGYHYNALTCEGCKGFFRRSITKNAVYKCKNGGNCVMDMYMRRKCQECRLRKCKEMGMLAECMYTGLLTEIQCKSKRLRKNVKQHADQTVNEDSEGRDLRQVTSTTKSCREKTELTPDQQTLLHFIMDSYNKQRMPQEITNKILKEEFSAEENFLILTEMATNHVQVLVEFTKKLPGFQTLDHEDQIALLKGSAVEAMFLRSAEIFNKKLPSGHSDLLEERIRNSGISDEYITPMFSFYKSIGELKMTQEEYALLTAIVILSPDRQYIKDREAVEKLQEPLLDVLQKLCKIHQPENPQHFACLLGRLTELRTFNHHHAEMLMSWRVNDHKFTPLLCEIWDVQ
How it was run: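 Beta-lactamase reporter under UAS control in GeneBLAzer FXR HEK 293T cells (5000/well) measured with LiveBLAzer FRET substrate after 2 h at room temperature. Compound exposure lasted 16 h at 37C.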

[18] = biological target: Vitamin D3 receptor (Homo sapiens) (UniProt P11473); assay: qHTS assay to identify small molecule agonists of the vitamin D receptor (VDR) signaling pathway (AID 743222; calls by dose curve)
Chain of Vitamin D3 receptor (Homo sapiens) (P11473 whole entry, looked up): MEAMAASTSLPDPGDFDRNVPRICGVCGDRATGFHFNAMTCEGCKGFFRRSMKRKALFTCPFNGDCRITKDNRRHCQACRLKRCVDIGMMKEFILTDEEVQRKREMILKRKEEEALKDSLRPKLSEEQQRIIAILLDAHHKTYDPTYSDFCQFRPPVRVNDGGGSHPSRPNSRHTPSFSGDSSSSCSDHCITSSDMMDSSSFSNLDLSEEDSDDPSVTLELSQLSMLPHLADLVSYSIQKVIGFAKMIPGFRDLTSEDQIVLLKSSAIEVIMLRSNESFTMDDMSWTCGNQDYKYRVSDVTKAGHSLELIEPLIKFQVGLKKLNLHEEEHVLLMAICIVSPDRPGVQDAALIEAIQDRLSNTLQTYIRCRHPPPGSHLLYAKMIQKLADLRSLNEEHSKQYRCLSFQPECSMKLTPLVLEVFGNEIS
How it was run: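 In VDR-bla cells, compound-induced beta-lactamase expression is quantified by FRET substrate fluorescence. Treatment lasts 16 h at 37C; substrate develops 2 h at room temperature.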

[19] = biological target: Vitamin D3 receptor (Homo sapiens) (UniProt P11473); assay: qHTS assay to identify small molecule antagonists of the vitamin D receptor (VDR) signaling pathway (AID 743223; active = well fitted inhibition curve with a large enough effect in the signal ratio in the repeat runs, not every such curve was filed as active; the % refers to the signal ratio)
How it was run: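 Beta-lactamase reporter read-out: FRET substrate fluorescence after 2 h at room temperature, following 16 h exposure of VDR-bla cells to test compound plus 3 nM (final) 1alpha,25-dihydroxyvitamin D3 agonist at 37C.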

[20] = biological target: Bile acid receptor (Homo sapiens) (UniProt Q96RI1); assay: qHTS assay to identify small molecule antagonists of the farnesoid-X-receptor (FXR) signaling pathway (AID 743217; active = well fitted inhibition curve with a large enough effect in the signal ratio in the repeat runs, not every such curve was filed as active; the % refers to the signal ratio; also: potency is read from the fitted curve at half-maximal effect)
How it was run: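 GeneBLAzer FXR-UAS-bla HEK 293T, CDCA-stimulated (50 uM final). Compound treatment 16 h, 37 °C. Detection: beta-lactamase cleavage of B/G FRET substrate, fluorescence.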

Measured: Potency

CN(C)CCOC(c1ccccc1)c1ccccc1
inactive: [1] | [2] | [3] | [4] | [5] | [6] | [7] | [8] | [9] | [10] | [11]

C1=CC2C3C=CC(C3)C2C1 (stereo not drawn)
inactive: [1] | [4] | [5] | [6] | [8] | [10] | [11]

CCCCC(CC)C(=O)O (stereo not drawn)
not listed: [16] | [17] | [18] | [19] | [20]
inactive: all other assays above

COc1ccc2cc(S(=O)(=O)N[C@H](CC(=O)N[C@H](Cc3ccc(CN4[C@H](C)CCC[C@@H]4C)cc3)C(=O)N(C)C(C)C)c3ccc4c(c3)OCO4)ccc2c1
active: [1] 23 µM | [2] 46.3 µM | [4] 18.3 µM | [7] 14.7 µM | [8] 29.2 µM | [9] 26.1 µM | [10] 52 µM | [11] 52 µM
inactive: [16] | [5] | [6] | [17] | [18]

CN(C)C(=O)Nc1ccc(Cl)c(Cl)c1
not listed: [16] | [17] | [18] | [19] | [20]
inactive: all other assays above

Nc1ccc2c(c1)CN1C(=O)c3ccccc3C1=N2
inactive: [2] | [4] | [5] | [6] | [7] | [9] | [17] | [11]

Cc1ccc(S(=O)(=O)O)cc1
inactive: [1] | [2] | [3] | [4] | [5] | [7] | [8] | [9] | [10] | [11]

O=C1OC2(c3ccccc31)c1cc(Br)c(O)c(Br)c1Oc1c2cc(Br)c(O)c1Br
inactive: [16] | [2] | [4] | [5] | [7] | [8] | [9] | [10] | [11]
active: [1] 10.6 µM and 2.77 µM and 6.28 µM

CN1[C@@H]2CC(OC(=O)[C@H](CO)c3ccccc3)C[C@H]1[C@@H]1O[C@@H]12 (stereo partly drawn)
not listed: [6] | [16] | [17] | [20]
inactive: all other assays above

O=C1NS(=O)(=O)c2ccccc21
inactive: [1] | [2] | [3] | [4] | [5] | [7] | [8] | [9] | [10] | [11]

CN1CCc2cccc3c2[C@H]1Cc1ccc(O)c(O)c1-3
active: [13] 6.49 µM | [2] 44.1 µM and 3.65 µM | [4] 49.1 µM and 5.74 µM | [7] 49.5 µM and 10.3 µM and 21.1 µM | [8] 49.5 µM and 18.3 µM | [15] 55.5 µM and 10.3 µM | [20] 39.3 µM and 18.3 µM | [11] 49.5 µM and 16.3 µM and 26.6 µM
44.1 µM (active) and inactive: [10]
inactive and 61.8 µM (active): [1]
inactive: [12] | [5] | [14] | [17] | [18] | [19]

Nc1ccc([N+](=O)[O-])cc1O
inactive: [4] | [5] | [6] | [7]
active: [16] 13.7 µM | [1] 38.6 µM

Nc1ccc(O)c([N+](=O)[O-])c1
inactive: [12] | [6] | [7] | [14] | [8]
active: [16] 43.3 µM
